# The full data set covers some 8,800 targets. This sample favours those with a hit. About 0.5% of all pairs of compound and target were hits. A number with no mark means an inactive call.
# Assays:
# Test in all cases: log2 fold change, soluble protein after heating vs DMSO (PISA); higher = thermal stabilisation; K562 lysate, 10 uM; active = over 0.2 and 3.5 SD of the protein, either way, in both replicates (recomputed)
# vemurafenib = compound: CCCS(=O)(=O)Nc1ccc(F)c(C(=O)c2c[nH]c3ncc(-c4ccc(Cl)cc4)cc23)c1F [vemurafenib]
# In short: (§1)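 Quantification was by TMTpro 16plex LC-MS/MS with equalised channel sums, applied to the supernatant after 21,000xg for 90 min. Samples were crude K562 extract at 1 mg/mL protein in PBS pH 7.4 with 1 mM MgCl2, treated with 10 μM compound for 30 min, heated for 3 min across 48°C-58°C, pooled and brought to 0.5% NP-40 at 4°C. Values are log-two fold changes in thermal stability relative to solvent controls, from duplicates.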
# [1] = compound: CCCS(=O)(=O)Nc1ccc(F)c(C(=O)c2c[nH]c3ncc(Cl)cc23)c1F
# In short: as §1
# barasertib = compound: CCN(CCCOc1ccc2c(Nc3cc(CC(=O)Nc4cccc(F)c4)[nH]n3)ncnc2c1)CCOP(=O)(O)O [barasertib]
# In short: as §1
# [2] = compound: CC[C@@H]1C(=O)N(C)c2cnc(Nc3ccc(C(=O)NC4CCN(C)CC4)cc3OC)nc2N1C1CCCC1
# In short: as §1
# volasertib = compound: CC[C@@H]1C(=O)N(C)c2cnc(Nc3ccc(C(=O)N[C@H]4CC[C@H](N5CCN(CC6CC6)CC5)CC4)cc3OC)nc2N1C(C)C [volasertib]
# In short: as §1
# [3] = compound: CCn1cc(-c2ccnc3[nH]c(-c4cccc(CN(C)C)c4)cc23)c(-c2ccc(NC(=O)N(C)C)cc2)n1
# In short: as §1
# [4] = compound: CN1CCC(CNc2ccc3ncc(-c4cccc(OC(F)(F)F)c4)n3n2)CC1
# In short: as §1
# saracatinib = compound: CN1CCN(CCOc2cc(OC3CCOCC3)c3c(Nc4c(Cl)ccc5c4OCO5)ncnc3c2)CC1 [saracatinib]
# In short: as §1
# sotrastaurin = compound: CN1CCN(c2nc(C3=C(c4c[nH]c5ccccc45)C(=O)NC3=O)c3ccccc3n2)CC1 [sotrastaurin]
# In short: as §1
# alvocidib = compound: CN1CC[C@H](c2c(O)cc(O)c3c(=O)cc(-c4ccccc4Cl)oc23)[C@H](O)C1 [alvocidib]
# In short: as §1
# [5] = compound: CNC(=O)C1=CC=CC=C1NC2=NC(=NC=C2Cl)NC3=C(C=C(C=C3)N4CCOCC4)OC
# In short: as §1
# defactinib = compound: CNC(=O)c1ccc(Nc2ncc(C(F)(F)F)c(NCc3nccnc3N(C)S(C)(=O)=O)n2)cc1 [defactinib]
# In short: as §1
# [6] = compound: CNc1nc(-c2ccc3c(N)n[nH]c3c2)cc(N2C[C@@H](C(=O)NC3CCCCC3)CC[C@H]2C)n1
# In short: as §1
# encorafenib = compound: COC(=O)N[C@@H](C)CNc1nccc(-c2cn(C(C)C)nc2-c2cc(Cl)cc(NS(C)(=O)=O)c2F)n1 [encorafenib]
# In short: as §1
# [7] = compound: COC(=O)[C@H](CCSC)NC(=O)C1=C(C=C(C=C1)NC[C@H](CS)N)C2=CC=CC=C2
# In short: as §1
# [8] = compound: COc1cc2nc(-c3cc(F)ccc3O)nc(N[C@@H]3CNC[C@H]3C(C)(C)O)c2cc1OC
# In short: as §1
# [9] = compound: CCn1c(C(=O)N(C2CC2)C2CC2)cc2c3c(ncn3C)c(Nc3cc(C)n(C)n3)nc21
# In short: as §1
# Tubastatin A = compound: CN1CCc2c(c3ccccc3n2Cc2ccc(C(=O)NO)cc2)C1 [Tubastatin A]
# In short: as §1
# alisertib = compound: COc1cc(Nc2ncc3c(n2)-c2ccc(Cl)cc2C(c2c(F)cccc2OC)=NC3)ccc1C(=O)O [alisertib]
# In short: as §1
# gefitinib = compound: COc1cc2ncnc(Nc3ccc(F)c(Cl)c3)c2cc1OCCCN1CCOCC1 [gefitinib]
# In short: as §1
# Sequence of UniProt Q6EEV4 (Q6EEV4 whole entry, looked up): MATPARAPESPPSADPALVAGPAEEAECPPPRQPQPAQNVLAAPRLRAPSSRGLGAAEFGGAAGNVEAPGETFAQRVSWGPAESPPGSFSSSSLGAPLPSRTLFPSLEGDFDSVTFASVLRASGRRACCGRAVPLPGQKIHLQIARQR
# Sequence of UniProt Q16877 (Q16877 whole entry, looked up): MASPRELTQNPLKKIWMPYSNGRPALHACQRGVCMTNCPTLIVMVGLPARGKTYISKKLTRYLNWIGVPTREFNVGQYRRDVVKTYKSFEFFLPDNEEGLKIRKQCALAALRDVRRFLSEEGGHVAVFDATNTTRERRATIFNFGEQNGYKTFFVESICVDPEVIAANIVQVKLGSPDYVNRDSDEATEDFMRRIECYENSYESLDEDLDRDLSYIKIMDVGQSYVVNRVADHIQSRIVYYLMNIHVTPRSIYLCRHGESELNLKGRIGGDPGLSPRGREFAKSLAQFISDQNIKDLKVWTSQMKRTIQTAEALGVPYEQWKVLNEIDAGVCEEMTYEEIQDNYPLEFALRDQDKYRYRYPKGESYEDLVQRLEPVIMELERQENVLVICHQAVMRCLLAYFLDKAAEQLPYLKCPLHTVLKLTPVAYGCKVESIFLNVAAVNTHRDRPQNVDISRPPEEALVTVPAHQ
# Sequence of UniProt O43175 (O43175 whole entry, looked up): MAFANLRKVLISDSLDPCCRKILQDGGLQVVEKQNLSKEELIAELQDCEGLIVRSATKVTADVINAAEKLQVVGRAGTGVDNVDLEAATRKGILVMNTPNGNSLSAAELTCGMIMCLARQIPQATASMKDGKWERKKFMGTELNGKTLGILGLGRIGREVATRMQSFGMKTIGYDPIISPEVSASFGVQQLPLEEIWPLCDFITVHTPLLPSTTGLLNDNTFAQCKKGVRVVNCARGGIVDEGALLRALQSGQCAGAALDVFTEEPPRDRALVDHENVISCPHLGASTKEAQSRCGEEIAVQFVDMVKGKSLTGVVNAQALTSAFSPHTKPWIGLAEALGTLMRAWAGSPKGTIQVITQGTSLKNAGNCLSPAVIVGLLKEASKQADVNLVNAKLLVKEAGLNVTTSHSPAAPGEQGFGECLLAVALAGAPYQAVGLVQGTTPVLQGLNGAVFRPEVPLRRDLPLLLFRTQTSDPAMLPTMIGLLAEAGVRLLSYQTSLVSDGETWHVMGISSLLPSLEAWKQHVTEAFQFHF
# Sequence of UniProt P27986 (P27986 whole entry, looked up): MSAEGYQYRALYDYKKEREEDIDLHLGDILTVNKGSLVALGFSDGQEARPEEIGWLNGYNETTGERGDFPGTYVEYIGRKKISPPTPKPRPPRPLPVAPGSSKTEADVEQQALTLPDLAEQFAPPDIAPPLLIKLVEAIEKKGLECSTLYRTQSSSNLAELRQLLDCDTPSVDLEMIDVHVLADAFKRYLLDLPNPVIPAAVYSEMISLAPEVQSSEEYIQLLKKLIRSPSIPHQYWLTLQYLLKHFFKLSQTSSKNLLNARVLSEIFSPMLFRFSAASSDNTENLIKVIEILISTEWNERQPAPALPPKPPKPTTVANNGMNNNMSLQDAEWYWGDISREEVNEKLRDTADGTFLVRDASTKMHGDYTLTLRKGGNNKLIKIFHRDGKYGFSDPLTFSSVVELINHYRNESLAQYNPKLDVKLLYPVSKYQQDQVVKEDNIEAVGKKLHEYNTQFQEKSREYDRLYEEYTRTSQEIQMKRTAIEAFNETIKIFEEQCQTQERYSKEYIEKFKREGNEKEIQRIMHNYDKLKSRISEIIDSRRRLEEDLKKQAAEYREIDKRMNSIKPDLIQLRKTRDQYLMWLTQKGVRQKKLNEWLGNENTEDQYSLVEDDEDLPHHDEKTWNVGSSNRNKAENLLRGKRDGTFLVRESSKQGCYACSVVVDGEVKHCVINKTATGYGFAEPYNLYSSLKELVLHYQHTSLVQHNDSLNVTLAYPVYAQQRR
# Sequence of UniProt Q9BZL6 (Q9BZL6 whole entry, looked up): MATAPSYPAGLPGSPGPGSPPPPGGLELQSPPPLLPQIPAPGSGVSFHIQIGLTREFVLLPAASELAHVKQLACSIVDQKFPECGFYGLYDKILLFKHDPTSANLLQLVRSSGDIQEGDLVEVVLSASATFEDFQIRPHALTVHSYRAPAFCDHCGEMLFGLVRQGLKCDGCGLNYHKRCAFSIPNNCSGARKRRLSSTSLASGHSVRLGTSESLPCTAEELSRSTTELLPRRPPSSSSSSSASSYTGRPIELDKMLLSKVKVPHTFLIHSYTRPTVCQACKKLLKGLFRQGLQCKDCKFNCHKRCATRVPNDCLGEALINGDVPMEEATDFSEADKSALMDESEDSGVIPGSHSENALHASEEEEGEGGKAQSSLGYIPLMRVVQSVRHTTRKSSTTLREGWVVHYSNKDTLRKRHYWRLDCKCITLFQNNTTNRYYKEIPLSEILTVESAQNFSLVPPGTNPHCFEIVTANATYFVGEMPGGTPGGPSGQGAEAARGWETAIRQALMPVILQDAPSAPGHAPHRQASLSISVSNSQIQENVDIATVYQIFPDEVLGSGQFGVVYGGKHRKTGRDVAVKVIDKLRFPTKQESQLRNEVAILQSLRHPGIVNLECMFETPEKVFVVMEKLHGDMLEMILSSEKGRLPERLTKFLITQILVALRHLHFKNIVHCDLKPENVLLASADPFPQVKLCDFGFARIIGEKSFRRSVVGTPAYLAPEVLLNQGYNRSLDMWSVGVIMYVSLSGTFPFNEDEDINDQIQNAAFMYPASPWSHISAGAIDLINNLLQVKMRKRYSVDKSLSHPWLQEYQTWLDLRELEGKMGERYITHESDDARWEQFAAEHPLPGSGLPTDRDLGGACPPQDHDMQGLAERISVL
# Sequence of UniProt Q05397 (Q05397 whole entry, looked up): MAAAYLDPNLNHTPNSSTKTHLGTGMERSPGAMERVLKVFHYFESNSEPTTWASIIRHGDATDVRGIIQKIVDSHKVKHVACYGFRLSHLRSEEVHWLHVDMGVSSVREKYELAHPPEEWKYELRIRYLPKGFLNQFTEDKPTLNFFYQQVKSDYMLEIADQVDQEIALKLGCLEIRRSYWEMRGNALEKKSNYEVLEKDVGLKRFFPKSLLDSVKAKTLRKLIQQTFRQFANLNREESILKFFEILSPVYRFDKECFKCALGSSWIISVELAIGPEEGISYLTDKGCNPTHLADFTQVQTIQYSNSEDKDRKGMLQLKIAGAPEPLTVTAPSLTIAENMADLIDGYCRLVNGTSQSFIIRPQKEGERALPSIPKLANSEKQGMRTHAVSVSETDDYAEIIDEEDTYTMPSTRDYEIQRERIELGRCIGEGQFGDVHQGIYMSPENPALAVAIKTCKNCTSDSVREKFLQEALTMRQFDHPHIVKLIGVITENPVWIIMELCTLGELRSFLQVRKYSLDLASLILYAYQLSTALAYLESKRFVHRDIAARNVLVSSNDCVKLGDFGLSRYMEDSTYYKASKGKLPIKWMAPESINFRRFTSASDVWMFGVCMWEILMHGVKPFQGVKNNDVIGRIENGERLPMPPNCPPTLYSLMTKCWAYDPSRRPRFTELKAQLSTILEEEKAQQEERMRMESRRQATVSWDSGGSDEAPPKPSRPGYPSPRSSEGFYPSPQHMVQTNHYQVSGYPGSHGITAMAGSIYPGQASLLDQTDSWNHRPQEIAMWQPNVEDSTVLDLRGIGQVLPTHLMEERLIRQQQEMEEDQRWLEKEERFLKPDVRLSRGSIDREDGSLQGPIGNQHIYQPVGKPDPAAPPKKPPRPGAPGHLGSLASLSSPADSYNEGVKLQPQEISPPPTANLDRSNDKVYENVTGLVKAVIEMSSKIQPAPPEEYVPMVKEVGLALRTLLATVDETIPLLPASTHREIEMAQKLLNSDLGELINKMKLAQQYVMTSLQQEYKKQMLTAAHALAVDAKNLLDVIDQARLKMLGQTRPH
# Sequence of UniProt Q9Y5K3 (Q9Y5K3 whole entry, looked up): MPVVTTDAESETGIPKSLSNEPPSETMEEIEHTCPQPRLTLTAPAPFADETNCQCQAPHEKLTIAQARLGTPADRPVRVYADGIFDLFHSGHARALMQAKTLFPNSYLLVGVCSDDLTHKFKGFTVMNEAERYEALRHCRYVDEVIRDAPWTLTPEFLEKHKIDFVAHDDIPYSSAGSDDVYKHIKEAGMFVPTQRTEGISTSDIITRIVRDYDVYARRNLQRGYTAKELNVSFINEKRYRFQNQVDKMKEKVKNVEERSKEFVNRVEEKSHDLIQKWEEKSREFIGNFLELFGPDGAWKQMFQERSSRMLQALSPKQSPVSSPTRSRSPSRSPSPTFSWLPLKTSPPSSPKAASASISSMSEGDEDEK
# Sequence of UniProt Q6P996 (Q6P996 whole entry, looked up): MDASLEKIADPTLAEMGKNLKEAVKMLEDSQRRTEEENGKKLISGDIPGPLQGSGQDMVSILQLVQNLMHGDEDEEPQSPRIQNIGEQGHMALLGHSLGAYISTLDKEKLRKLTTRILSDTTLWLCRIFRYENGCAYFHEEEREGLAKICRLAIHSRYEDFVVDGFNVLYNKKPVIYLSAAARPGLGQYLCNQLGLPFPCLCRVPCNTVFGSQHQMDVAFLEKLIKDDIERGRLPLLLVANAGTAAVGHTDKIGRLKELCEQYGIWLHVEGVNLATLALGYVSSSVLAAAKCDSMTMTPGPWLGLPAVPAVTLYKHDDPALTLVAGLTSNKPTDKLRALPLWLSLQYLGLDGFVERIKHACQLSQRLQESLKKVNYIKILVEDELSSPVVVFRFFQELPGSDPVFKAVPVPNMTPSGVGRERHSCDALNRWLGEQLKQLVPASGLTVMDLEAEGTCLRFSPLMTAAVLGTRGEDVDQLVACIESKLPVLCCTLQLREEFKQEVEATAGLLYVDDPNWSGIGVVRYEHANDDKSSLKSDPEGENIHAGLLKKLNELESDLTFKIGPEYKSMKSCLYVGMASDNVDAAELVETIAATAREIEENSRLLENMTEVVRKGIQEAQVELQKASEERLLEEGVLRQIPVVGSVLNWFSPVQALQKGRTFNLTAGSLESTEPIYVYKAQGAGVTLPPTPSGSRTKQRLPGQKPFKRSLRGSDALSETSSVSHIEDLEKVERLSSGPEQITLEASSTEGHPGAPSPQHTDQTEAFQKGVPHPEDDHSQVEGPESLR
Target,log2 fold change (vemurafenib),log2 fold change [1],log2 fold change (barasertib),log2 fold change [2],log2 fold change (volasertib),log2 fold change [3],log2 fold change [4],log2 fold change (saracatinib),log2 fold change (sotrastaurin),log2 fold change (alvocidib),log2 fold change [5],log2 fold change (defactinib),log2 fold change [6],log2 fold change (encorafenib),log2 fold change [7],log2 fold change [8],log2 fold change [9],log2 fold change (Tubastatin A),log2 fold change (alisertib),log2 fold change (gefitinib)
POLR2M (UniProt Q6EEV4),0.117,-0.043,0.176,0.032,-0.074,0.154,-0.077,0.016,-0.072,0.085,0.075,0.125,0.108,-0.001,-0.081,0.038,,,,
PRKD2 isoform 3 (UniProt Q9BZL6),0.041,-0.048,0.034,-0.358 (active),-0.131,0.038,-0.07,0,0.085,0.01,-0.125,0.24,0.024,0.091,-0.001,0.238,0.097,-0.145,-0.028,-0.165
PIK3CB (UniProt P42338),-0.079,0.001,0.011,0.314,-0.025,-0.02,0.427,-0.03,0.158,-0.002,0.056,-0.044,-0.013,-0.02,-0.126,-0.011,-0.07,-0.123,-0.01,-0.019
PRMT8 (UniProt Q9NR22),0.059,0.021,0.007,-0.009,-0.009,-0.285 (active),0.179,-0.018,0.007,-0.11,0.001,-0.103,-0.005,-0.002,0.004,0.016,-0.005,-0.019,-0.01,0.034
PDXDC1 (UniProt Q6P996),-0.005,-0.02,0.008,0.03,-0.059,-0.031,-0.067,-0.005,0.015,-0.005,-0.007,0.034,0.088,0.058,0.085,-0.006,-0.004,-0.065,0.049,0.032
PIK3R1 (UniProt P27986),0.011,-0.01,-0.005,0.172,0.016,-0.037,0.365 (active),0.025,0.056,0.032,0.075,-0.066,-0.039,-0.025,-0.111,0.023,0.023,-0.037,0.078,-0.045
PHGDH (UniProt O43175),-0.005,-0.001,-0.049,0.02,-0.025,0.098,-0.051,-0.012,-0.027,0.028,-0.081,0.022,0.018,0.006,-0.439 (active),0.006,0.016,-0.415 (active),0.004,-0.016
PRKCSH (UniProt K7ELL7),0.089,0.02,-0.037,0.186,-0.04,0.217,-0.008,-0.011,-0.015,0.048,-0.026,0.006,-0.013,0.048,-0.002,0.083,0.013,0.073,0.018,-0.12
PPP2R3C (UniProt Q969Q6),-0.081,-0.094,0.094,-0.244,0,-0.392 (active),0.115,0.04,,-0.018,-0.046,0.072,0.081,0.105,0.013,-0.23,0.071,-0.145,0.069,0.105
PTK2 (UniProt Q05397),0.017,-0.091,-0.015,0.352,0.145,-0.001,0.056,-0.023,0.039,0.02,0.54 (active),0.518 (active),-0.055,-0.057,-0.126,0.113,0.044,-0.033,0.17,-0.022
PRKD3 (UniProt O94806),-0.148,-0.057,0.161,-0.25,-0.06,-0.876 (active),0.219,,0.086,-0.308,-0.066,0.059,,0.077,0.233,0.087,-0.143,-0.014,0.139,-0.051
QKI (UniProt Q96PU8),-0.006,0.024,-0.027,0.087,-0.021,-0.196,0.107,0.047,0,-0.058,0.024,0.029,-0.02,0.045,-0.206,0.009,0.001,-0.005,0.069,0.021
PPP2R5C isoform 5 (UniProt Q13362),-0.056,-0.013,-0.03,-0.063,0.014,0.046,-0.08,0,-0.011,0.016,0.012,0.029,-0.048,0.029,-0.039,-0.014,0.058,-0.018,0.002,0.004
PFKFB4 (UniProt Q16877),0.021,0.005,0.087,0.015,-0.068,0.014,0.007,0.077,0.043,-0.03,0.029,0.011,-0.027,0.02,-0.019,-0.016,-0.011,-0.009,,
PCYT1B (UniProt Q9Y5K3),0.013,0.011,0.012,0.046,0.017,-0.094,0.063,0.012,-0.002,-0.007,0.033,0.01,0.086,0.047,-0.025,-0.02,0.008,-0.023,0.033,0.033
PDCD4 (UniProt Q53EL6),0.014,0.02,0.024,-0.023,-0.03,-0.029,-0.013,0.009,0.001,0.01,0.017,0.002,0.019,0.019,-0.034,0.015,0.029,-0.033,-0.005,-0.003

# — the supplement of paper PMC10849652
